Test results from PubChem BioAssay (NCATS).
Where “and” joins values, the source holds several entries; their conditions need not be identical. Equal entries are not always repeated. Results filed as inconclusive are left out. Calls of active or inactive are those of the source. Calls come from the whole dose curve.

These compounds were tested against Bile acid receptor (Homo sapiens) (UniProt Q96RI1) (assay: qHTS assay for small molecule agonists of farnesoid X receptor signaling (AID 588527;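 note: series mostly up to about 77 µM; 0% = vehicle basal and 100% = reference agonist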)). Conditions: HEK293T FXR-UAS-bla, beta-lactamase ratio, 16 h; activation: stronger effect = higher value.
Procedure, shortened: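 Quantitative HTS used FXR-UAS-bla HEK293T cells with 16 h compound incubation at 37 C. EC50 values came from concentration-response curves normalized to chenodeoxycholic acid.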

Chain of Bile acid receptor (Homo sapiens) (Q96RI1 whole entry, looked up): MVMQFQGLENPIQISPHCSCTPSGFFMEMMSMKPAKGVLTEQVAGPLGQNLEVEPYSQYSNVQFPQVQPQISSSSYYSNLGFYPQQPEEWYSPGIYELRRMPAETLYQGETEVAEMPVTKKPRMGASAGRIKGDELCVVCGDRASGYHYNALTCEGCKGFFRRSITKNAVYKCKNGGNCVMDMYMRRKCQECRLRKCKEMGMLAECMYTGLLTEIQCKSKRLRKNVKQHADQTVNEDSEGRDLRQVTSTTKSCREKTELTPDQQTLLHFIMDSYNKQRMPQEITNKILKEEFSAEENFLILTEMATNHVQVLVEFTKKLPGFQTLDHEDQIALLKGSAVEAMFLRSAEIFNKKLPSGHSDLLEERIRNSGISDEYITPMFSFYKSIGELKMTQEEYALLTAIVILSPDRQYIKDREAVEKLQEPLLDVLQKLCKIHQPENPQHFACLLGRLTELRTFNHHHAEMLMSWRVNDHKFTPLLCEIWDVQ

| SMILES | activation |
| --- | --- |
| Nc1c(Cl)cc(Cl)cc1Cl | 0.611% (inactive) |
| N#CC1(O)CCCCC1 | -2.07% (inactive) |
| CCCCN(CCO)CCCC | -4.1% (inactive) |
| C=CC(C)(O)CC/C=C(\C)CCC=C(C)C (stereo not given) | 0.971% (inactive) |
| CCC(C)(C)OC | 0.74% (inactive) |
| NCCCCCCCCCCC(=O)O | 1.65% (inactive) |
| O=C(O)CNC(=O)c1ccc([N+](=O)[O-])cc1 | 1.14% (inactive) |
| CC(C)(c1cc(Br)c(O)c(Br)c1)c1cc(Br)c(O)c(Br)c1 | 3.15% (inactive) and 6.79% (inactive) and 4.84% (inactive) |
| C1CCOC1 | -4.53% (inactive) |
| C=Cc1ccc(P(c2ccccc2)c2ccccc2)cc1 | -1.25% (inactive) |
| COC(=O)C1CCC(C(=O)OC)CC1 (stereo not given) | -4.06% (inactive) |
| Cc1ccc(C(=O)O)cc1 | -1.14% (inactive) |
| CC(/C=C/C=C(C)/C=C/C(=O)O)=C\C=C\C=C(C)\C=C\C=C(C)\C=C\C(=O)O | 3.47% (inactive) |
| CC(C)(C)[C@H](O)[C@H](Cc1ccc(Cl)cc1)n1cncn1 | -2.05% (inactive) and 0.498% (inactive) |
| CC(=O)OC1CC(C)OC(C)O1 (stereo not given) | -3.17% (inactive) and -0.0131% (inactive) |
| O=C(O)c1ccccc1[N+](=O)[O-] | -1.37% (inactive) |
| C=CC(=O)NC(C)C | -0.191% (inactive) |
| CNC(=O)c1ccccc1 | 3.12% (inactive) |
| CC(N)CN (stereo not given) | -2.35% (inactive) |
| Cl[Si](Cl)(Cl)c1ccccc1 | 0.575% (inactive) |

| SMILES | activation |
| --- | --- |
| CC(C)=CCC/C(C)=C\CO | -0.74% (inactive) |
| Nc1ccccc1[N+](=O)[O-] | -3.44% (inactive) |
| C[Si](C)(C)O[Si](C)(C)C | -0.871% (inactive) |
| Nc1cccc(O)c1 | -1.81% (inactive) |
| CC(COCC(C)OC(=O)c1ccccc1)OC(=O)c1ccccc1 (stereo not given) | 3.09% (inactive) |
| CCCCOCC(C)OCC(C)O (stereo not given) | 5.12% (inactive) |
| CCCCOCCOCCOC(=O)CCCCC(=O)OCCOCCOCCCC | 3.42% (inactive) |
| CCC(C)O (stereo not given) | 0.0237% (inactive) |
| Cc1ccc([N+](=O)[O-])c(C)c1 | 0.441% (inactive) and 0.298% (inactive) |
| O=[N+]([O-])c1ccc(NCCO)c(OCCO)c1 | -1.27% (inactive) |
| O=C(O)CN(CCCN(CC(=O)O)CC(=O)O)CC(=O)O | 8.42% (inactive) |
| CC(=O)Nc1ccc(N=Nc2cc(C)ccc2O)cc1 | 0.585% (inactive) |
| C=Cc1ccc(C=C)cc1 | -3.75% (inactive) |
| CC1COCc2cc3c(cc21)C(C)(C)C(C)C3(C)C (stereo not given) | 0.585% (inactive) |
| CCCCC(CC)COP(=O)(O)OCC(CC)CCCC (stereo not given) | -0.5% (inactive) |
| CC(Cl)(Cl)C(=O)OCCOc1cc(Cl)c(Cl)cc1Cl | 0.229% (inactive) |
| C#CCOC(=O)[C@@H](C)Oc1ccc(Oc2ncc(Cl)cc2F)cc1 | -1.83% (inactive) |
| Oc1c(Cl)cc(Cl)c(Cl)c1Cl | -1.79% (inactive) and -2.07% (inactive) |
| CCC(C)(C)C(=O)O | 0.339% (inactive) |
| O=C(O)c1c(Cl)cccc1Cl | 2.87% (inactive) |
